Source: PubChem
A selection: hits, their analogues and other compounds. The true share with any hit is near 6.2%.
Gal4-VP16 FLuc = VP16 counterscreen qHTS for inhibitors of ROR gamma transcriptional activity | Drosophila S2 Gal4-VP16 UAS-luciferase, luminescence, 20 h | Potency, µM (doses to about 53.6 µM), inactives show top-dose activity, negative = inhibition, most hits filed as inhibitors | hit rate 3.5% among 310,000 | AID 2546, 2010;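 note: Gal4-VP16 expression switched on by copper sulfate through the metallothionein promoter; nearly all actives have a fitted effect of over 50% in size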
KinaseGlo FLuc = Counterscreen for Luciferase (Kinase-Glo TM) Inhibition | Potency, µM (series often up to 38.3 µM), without a hit: top-dose activity change, negative = inhibition, usual class: inhibitors | Kinase-Glo luciferase, ATP luminescence, 8 min | hit rate 0.28% among 200,000 | AID 1379, 2008; note: nearly all actives have a fitted effect of over 60% in size
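Compound is pinned into ATP-containing buffer (10 uM ATP, imidazole pH 7.2, 7 mM MgCl2). Kinase-Glo luciferase reagent is then added. Light output is recorded following an 8-min room-temperature incubation.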
RORg inh = qHTS for inhibitors of ROR gamma transcriptional activity; Nuclear receptor ROR-gamma (Mus musculus), P51450; Drosophila S2 Gal4-RORgamma UAS-luciferase reporter, 20 h; Potency, µM (titrated, usually from 53.6 µM), without a hit: at the highest dose activity change, negative = inhibition, most hits filed as inhibitors; hit rate 5.4% among 310,000; AID 2551, 2010; note: nearly all actives have a fitted effect of over 60% in size
Target sequence (P51450 whole entry, looked up, the tested form may be a part): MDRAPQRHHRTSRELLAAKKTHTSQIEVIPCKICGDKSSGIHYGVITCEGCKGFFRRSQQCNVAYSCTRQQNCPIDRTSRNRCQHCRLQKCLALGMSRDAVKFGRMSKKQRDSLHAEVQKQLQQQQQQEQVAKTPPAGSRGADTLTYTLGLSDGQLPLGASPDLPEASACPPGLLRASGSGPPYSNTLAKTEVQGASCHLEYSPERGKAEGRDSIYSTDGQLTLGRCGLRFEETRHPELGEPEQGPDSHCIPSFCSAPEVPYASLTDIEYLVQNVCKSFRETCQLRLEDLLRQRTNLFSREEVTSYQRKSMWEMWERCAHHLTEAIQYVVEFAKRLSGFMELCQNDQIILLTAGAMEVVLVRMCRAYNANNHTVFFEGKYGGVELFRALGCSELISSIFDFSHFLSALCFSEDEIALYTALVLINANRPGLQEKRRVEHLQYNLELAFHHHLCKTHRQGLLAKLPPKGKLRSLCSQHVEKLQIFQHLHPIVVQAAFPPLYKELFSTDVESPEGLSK
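Schneider cells (Drosophila), stable Gal4 DBD–ROR gamma + UAS-luc; 1 hr cmpd preincubation; Cu2+ induction 700 uM final; 20 hr ambient; luminescence.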
* = called active by the depositor. Calls come from the whole dose curve; as a rule, active = well fitted curve in the direction sought with a large enough effect; inconclusive = small, poorly fitted or top-dose-only effect, or another doubt; inactive = no such curve, though single readings can be large; an effect the other way counts as inactive or inconclusive. % is set by controls: 0 for no effect and ±100 for the full control effect; potency is the fitted concentration of half-maximal effect.

Cc1cc(C)n(-c2nnc(NCc3ccc(Cl)cc3)nn2)n1 was read as Gal4-VP16 FLuc 4%, KinaseGlo FLuc -1% and RORg inh inconclusive.
`CC(C)(C)NC(=O)COC(=O)c1snc(C(=O)NC2CCCCC2)c1N` gave Gal4-VP16 FLuc 5.6µM*, KinaseGlo FLuc 2% and RORg inh -37%.
`CCN(CC)c1ccc(/C=C(\C#N)c2ccccn2)cc1` gave Gal4-VP16 FLuc 7.1µM*, KinaseGlo FLuc -11% and RORg inh 6.3µM*.
`O=C(NC1=NCCS1)c1ccccc1Cl` gave Gal4-VP16 FLuc 2% and RORg inh -1%.
Screening Cc1cccc(NCc2ccc(O)c3ncccc23)c1 returned Gal4-VP16 FLuc inconclusive, KinaseGlo FLuc 1% and RORg inh 6.3µM*.
Screening CN1CCN(c2nc(-c3cccnc3)nc3ccccc23)CC1 returned Gal4-VP16 FLuc -26%, KinaseGlo FLuc 1% and RORg inh -12%.
For CCOc1cc(/C=C/c2cc(C(=O)O)c3ccccc3n2)ccc1OC the results were Gal4-VP16 FLuc inconclusive, KinaseGlo FLuc 0% and RORg inh 13µM*.
`CN(C)S(=O)(=O)c1ccc(NC(=O)CCNC(=O)c2ccco2)cc1` gave Gal4-VP16 FLuc 4% and RORg inh -16%.
For CCOC(=O)c1c(NC(=O)CSC(=S)N(C)C)sc(C)c1C the results were Gal4-VP16 FLuc 1%, KinaseGlo FLuc -7% and RORg inh -11%.
For Nc1ccc(Oc2ccc(F)cc2)nc1 the results were Gal4-VP16 FLuc -4% and RORg inh 1%.
Cc1ccc(OCc2nnc(SCC(=O)Nc3cc(C)on3)n2C)cc1 was read as Gal4-VP16 FLuc -1%, KinaseGlo FLuc -3% and RORg inh -3%.
For Cc1cc(C)nc(NC2=NCCN2C(=O)NC2CCCCC2)n1 the results were Gal4-VP16 FLuc 12%, KinaseGlo FLuc 2% and RORg inh -28%.
For COC(=O)CSc1ncnc2c1sc1nc3c(cc12)COC(C)(C)C3 the results were Gal4-VP16 FLuc -24%, KinaseGlo FLuc 0% and RORg inh -24%.
Screening O=C(CCN1CCN(c2ccccc2)CC1)N/N=C/c1ccccc1OC(F)F returned Gal4-VP16 FLuc inconclusive, KinaseGlo FLuc 1% and RORg inh 11µM*.
Screening CSc1ccc(C2(O)Cc3cccc[n+]3C2c2ccccc2)cc1 (stereo not drawn) returned Gal4-VP16 FLuc 5% and RORg inh 1%.
For COc1ccccc1C(=O)NNC(=S)NC(=O)c1ccco1 the results were Gal4-VP16 FLuc inconclusive and RORg inh 16µM*.
CCc1nc2c(c(=O)[nH]1)C(CC)(CC)Cc1ccccc1-2 was read as Gal4-VP16 FLuc -16% and RORg inh inconclusive.
COc1ccc(-c2nnc3n2N=C(c2c(OC)cccc2OC)CS3)cc1OC was read as Gal4-VP16 FLuc -13% and RORg inh -36%.
`Cc1nc(Nc2cccc(C(C)O)c2)c2nnn(Cc3ccc(F)cc3)c2n1` (stereo not drawn) gave Gal4-VP16 FLuc -8%, KinaseGlo FLuc -3% and RORg inh -2%.
Screening Cc1ccccc1NC(=S)N(CCN(C)C)C(C)c1ccccn1 (stereo not drawn) returned Gal4-VP16 FLuc 5%, KinaseGlo FLuc 7% and RORg inh inconclusive.
For CCOC(=O)C1CCCN(C(=O)COC(=O)c2ccc(C#N)cc2)C1 (stereo not drawn) the results were Gal4-VP16 FLuc 6%, KinaseGlo FLuc 1% and RORg inh 7%.
For COc1cc(C(C[N+](=O)[O-])c2c(N)n(C)c(=O)n(C)c2=O)ccc1O (stereo not drawn) the results were Gal4-VP16 FLuc -86%, KinaseGlo FLuc -2% and RORg inh 14µM*.
Screening CS(=O)(=O)N(CC(=O)N1CCN(C(c2ccccc2)c2ccccc2)CC1)C1CCCCC1 returned Gal4-VP16 FLuc -1%, KinaseGlo FLuc 0% and RORg inh 13µM*.
For COc1ccc(/C=N/NC(=S)Nc2ccccc2)cc1 the results were Gal4-VP16 FLuc inconclusive, KinaseGlo FLuc -4% and RORg inh 7%.
`O=C(O)/C=C/C(=O)NC1CCCCCCCCCCC1` gave Gal4-VP16 FLuc 2% and RORg inh 6%.
